Laboratory results reported in PubChem BioAssay (EPA / NIEHS).
Records with an inconclusive call do not appear. Active and inactive are the calls of the source. How the source made its calls: active means hit-call score of the fitted dose curve at least 0.9, where 1 is the maximum; inconclusive means response in the unintended direction; inactive means score below 0.9.

Biological target: Cellular tumor antigen p53 (Homo sapiens) (UniProt P04637)
Assay: TOX21_p53_BLA_p3_ratio: Tox21 HCT-116 p53 Agonism Beta-lactamase Assay, Ratio, Phase 3 (AID 2283596)
Text: TOX21_p53_BLA_p3 is a cell-based, single-readout assay that uses HCT116, a human intestinal cell line, […] in a 1536-well plate.TOX21_p53_BLA_p3_ratio is an assay readout measuring reporter gene via receptor activity and designed using inducible reporter (beta lactamase induction) detected with GAL4 b-lactamase reporter gene. The signal is derived from the ratio of cleaved (ch2) to uncleaved (ch1) reporter gene substrate used as the measure of target activity.Data from the assay component TOX21_p53_BLA_p3_ratio was analyzed into 1 assay endpoint. This assay endpoint, TOX21_p53_BLA_p3_ratio, was analyzed in the positive analysis fitting direction relative to DMSO as the negative control and baseline of activity. Using a type of inducible reporter, gain-of-signal activity can be used to understand changes in the reporter gene as they relate to the gene TP53. Furthermore, this assay endpoint can be referred to as a primary readout, because this assay has produced multiple assay endpoints where this ratio serves a reporter gene function to understand target activity. To generalize the intended target to other relatable targets, this assay endpoint is annotated to the DNA binding intended target family, where the subfamily is tumor suppressor.
Thawing Method: Place 14 mL of pre-warmed thaw medium into a 15 mL of conical tub. Remove the vial of cells to be thawed from liquid nitrogen and thaw rapidly by placing at 37C in a water bath with gentle agitation for 1-2 minutes. Decontaminate the vial by wiping with 70% ethanol before opening in a biological safety cabinet. Transfer the vial contents drop-wise into 14 mL of thaw medium in a sterile 15-mL conical tub. Centrifuge cells at 900 rpm for 4 minutes and resuspend in thaw medium. Transfer contents to the T75 tissue culture flask containing Thaw Medium and place flask in a humidified 37C/5% CO2 incubator. Switch to growth medium at first passage.Propagation Method: Aspirate medium, rinse once in DPBS, add 0.25% Trypsin/EDTA and swirl to coat the cell evenly. Add an equal volume of Growth Medium to inactivate Trypsin after 2-3 minutes incubation at 37C. Centrifuge cells at 900 rpm for 4 minutes and resuspend in growth medium. Cell should be passage or fed at least twice a week.Assay Protocol: Harvest cells from culture in growth medium and resuspend in assay medium. 2.2 Dispense 4000 cells/5 uL/well into 1536-well black/clear bottom plates using a Multidrop dispenser. After the cells were incubated at 37C for 5 hours, 23 nL of compounds dissolved in DMSO were transferred to the assay plate by a PinTool resulting in a 217-fold dilution. Incubate the plates for 16 hours at 37C, 5% CO2. Add 1 uL of 6X LiveBLAzer FRET B/G (CCF4-AM) Substrate Mixture to each well using a BioRAPTR dispenser and incubate the plates at room temperature for 2 hours. Measure fluorescence intensity at 460 and 530 nm emission and 405 nm excitation by an Envision detector. Data is expressed as the ratio of 460nm/530nm emissions. Add 4 uL of Cell-titer Glo to each well using BioRAPTR and incubate the plates at room temperature for 2 hours. Measure fluorescence intensity by a VewLux plate reader.

Sequence of Cellular tumor antigen p53 (Homo sapiens) (P04637 whole entry, looked up): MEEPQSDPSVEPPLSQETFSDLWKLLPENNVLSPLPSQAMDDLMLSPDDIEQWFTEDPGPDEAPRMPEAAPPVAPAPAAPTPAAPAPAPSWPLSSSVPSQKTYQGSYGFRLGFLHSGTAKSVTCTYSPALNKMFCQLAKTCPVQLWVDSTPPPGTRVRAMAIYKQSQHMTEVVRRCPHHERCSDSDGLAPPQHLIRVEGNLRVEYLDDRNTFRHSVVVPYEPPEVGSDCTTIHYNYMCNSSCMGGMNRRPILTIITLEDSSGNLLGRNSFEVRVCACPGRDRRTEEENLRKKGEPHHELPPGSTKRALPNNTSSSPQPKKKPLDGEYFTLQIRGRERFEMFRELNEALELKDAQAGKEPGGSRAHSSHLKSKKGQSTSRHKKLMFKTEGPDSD

Compound	outcome	AC50
CC(=O)c1ccc2ccc3ccccc3c2c1	inactive	
CN1CCN(C2=Nc3ccccc3Oc3ccc(Cl)cc32)CC1	inactive	
CCN(CC)CCNC(=O)COc1ccc(OC)cc1	inactive	
C[C@H](O)C(=O)Nc1c(I)c(C(=O)NC(CO)CO)c(I)c(C(=O)NC(CO)CO)c1I	inactive	
C[C@H]1NCc2cc(-c3ccc4c(=O)c(C(=O)O)cn(C5CC5)c4c3OC(F)F)ccc21	inactive	
CC1CCCC(=O)C1=O (stereo not given)	inactive	
Cc1cc(O)ccc1O	inactive	
Nc1nc2c(ncn2COCCO)c(=O)[nH]1	inactive	
O=C(O)CCC/C=C\C[C@@H]1[C@@H](/C=C/[C@@H](O)COc2cccc(Cl)c2)[C@H](O)C[C@@H]1O	inactive	
CC(=O)N[C@@H](CC(=O)N[C@@H](CCC(=O)O)C(=O)O)C(=O)O	inactive	
CC(=O)NC[C@H]1CN(c2ccc(N3CCOCC3)c(F)c2)C(=O)O1	inactive	
O=C1OC(=O)c2cccc3cccc1c23	inactive	
CCOC(=O)c1ccc(OC(=O)CCCCCN=C(N)N)cc1	inactive	
COc1ccc(NS(=O)(=O)c2ccc(N)cc2)nn1	inactive	
ClC/C=C\CCl	inactive	
COC(=O)c1cc(C(=O)OC)cc(S(=O)(=O)O)c1	inactive	
COc1cc(Nc2c(C#N)cnc3cc(OCCCN4CCN(C)CC4)c(OC)cc23)c(Cl)cc1Cl		17.8 µM (active)
CCOc1cc(NC(C)=O)ccc1C(=O)OC	inactive	
CCNS(=O)(=O)c1ccc(C)cc1	inactive	
C[C@@H](O)C(=O)O	inactive	

Compound	outcome	AC50
C#C[C@]1(O)CC[C@H]2[C@@H]3CCC4=CC(=O)CC[C@@H]4[C@H]3C(=C)C[C@@]21CC	inactive	
COc1ccc(CCC(=O)c2c(O)cc(O[C@@H]3O[C@H](CO)[C@@H](O)[C@H](O)[C@H]3O[C@@H]3O[C@@H](C)[C@H](O)[C@@H](O)[C@H]3O)cc2O)cc1O	inactive	
CC(C)C(=O)O	inactive	
C#CC(O)CCCCC (stereo not given)	inactive	
Cc1ccc(O)c(N)c1	inactive	
NC(=O)Cc1cccc2ccccc12	inactive	
CC1(C)Cc2cccc(N)c2O1	inactive	
CC(C)CCC[C@@H](C)[C@H]1CC(=O)C2=C3CC[C@H]4C[C@@H](O)CC[C@]4(C)[C@H]3CC[C@@]21C	inactive	
CC1OCCC1=O (stereo not given)	inactive	
Cc1nnc(C(=O)NC(C)(C)c2nc(C(=O)NCc3ccc(F)cc3)c(O)c(=O)n2C)o1	inactive	
CC(C)NC[C@@H](O)COc1cccc2ccccc12	inactive	
NC(=O)Nc1nc2ccccc2[nH]1	inactive	
CC1=C(/C=C/C(C)=C/C=C/C(C)=C/C=C/C=C(C)/C=C/C=C(C)/C=C/C2=C(C)C(=O)CCC2(C)C)C(C)(C)CCC1=O	inactive	
Cc1ccnc2c1NC(=O)c1cccnc1N2C1CC1	inactive	
CC(C)COC(=O)OCN1C(=O)CN(CCN2CC(=O)N(COC(=O)OCC(C)C)C(=O)C2)CC1=O		4.07 µM (active)
Cc1ccccc1C(=O)Nc1ccc(C(=O)N2CCCC(O)c3cc(Cl)ccc32)c(C)c1 (stereo not given)	inactive	
CC(CN1c2ccccc2Sc2cccnc21)N(C)C (stereo not given)	inactive	
Nc1ncnc2c1ncn2[C@@H]1O[C@H](COP(=O)(O)O)[C@@H](O)[C@H]1O	inactive	
CC(C)(O/N=C(\C(=O)N[C@@H]1C(=O)N2C(C(=O)[O-])=C(C[n+]3ccccc3)CS[C@H]12)c1csc(N)n1)C(=O)O	inactive	
[Cl-].[Cl-].[NH-]CC[NH-].[Pt+4]	inactive	
